From PubChem BioAssay (NCATS)
“And” between values parts separate entries of the source, which are not always exact repeats. Equal entries are not always repeated. Records with an inconclusive call do not appear. A number with no mark means an inactive call. The source made the active and inactive calls. The call rests on the fitted dose curve; in most records, active means well fitted inhibition curve with a large enough effect; inconclusive means small, poorly fitted or top-dose-only effect; inactive means flat fitted curve, though single readings scatter.

What was measured:
[1] = system: KB-3-1; assay: Cytotoxic Profiling of Annotated Libraries Using Quantitative High-Throughput Screening (AID 1296008); conditions: Five cell lines viability, CellTiter-Glo ATP luminescence, 48-72 h; max response: hits give low values; further: potency means the concentration at half of the fitted maximal effect; on max response: on the % scale 0 is the no-effect control and ±100 the full control effect
In short: (§1)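 Cytotoxicity was measured as CellTiter-Glo ATP luminescence, read after 10 min at room temperature. Compound treatment of the cells lasted 48 or 72 hr at 37 degrees Celsius in a qHTS format.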

[2] = system: HaCat; assay: as above; conditions: Five cell lines viability, CellTiter-Glo ATP luminescence, 48-72 h; max response: hits give low values
In short: as §1

[3] = system: NIH3T3; assay: as above; conditions: Five cell lines viability, CellTiter-Glo ATP luminescence, 48-72 h; max response: hits give low values
In short: as §1

[4] = system: HACAT; assay: qHTS assay to identify novel small-molecules to repurpose for Merkel cell carcinoma treatment (AID 1296009); conditions: MCC and control cell lines, CellTiter-Glo viability, 72 h; at 44.8 µM (top of the series) unless noted
In short: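 Cell viability measured by CellTiter-Glo following 72 hr compound treatment at 37 degree celsius, with NPC and MIPE libraries tested in 8- and 11-point concentration series.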
Further: nearly all actives have a fitted effect of over 60% in size.

Which max response [1] does the source give for `CCCCCCCCCCCCCCCC(=O)O[C@@H]1CC(C)=C(/C=C/C(C)=C/C=C/C(C)=C/C=C/C=C(C)/C=C/C=C(C)/C=C/C2=C(C)C[C@@H](OC(=O)CCCCCCCCCCCCCCC)CC2(C)C)C(C)(C)C1` here?
Its max response is -27.5%.

For `CC(=O)O[C@H]1CC2C(COC(=O)CC(C)C)=CO[C@@H](OC(=O)CC(C)C)C2[C@]12CO2` (stereo partly drawn), which max response [2] is on record?
Its max response is -12.1%.

What about the outcome [3] of the same molecule?
The outcome was “inactive”.

Which results are given for `COC1C(O)C(OC2CCC3(C)C(CCC45CCC6C7(COC(=O)C7)OC4(O)C6(C)CCC35)C2)OC(C)C1OC1OC(CO)C(OC2OC(CO)C(O)C(O)C2O)C(O)C1O` (stereo not drawn)?
outcome [2]: inactive; max response [3]: 1.1%; outcome [4]: inactive [at 9.27 µM]

How did the max response [1] turn out when `CS(=O)(=O)OCCCNCCCOS(C)(=O)=O` was run?
The max response was -5.57%.

For `O=C(Nc1ccccc1)N1CCN(c2nc(-c3ccccc3)ns2)CC1`, which outcome [2] is on record?
Its outcome is “inactive”.

And the max response [3]?
Its max response is -11.1%.

What about the outcome [4] of the same molecule?
Its outcome is “inactive”.

How did the outcome [2] turn out when `C=C1CC[C@@H]2[C@](C)(CO)[C@H](O)CC[C@@]2(C)[C@@H]1/C=C/C1=CCOC1=O` was run?
The outcome was “inactive”.

And the max response [3]?
Its max response is -1.38%.

What about the outcome [4] of the same molecule?
Its outcome is “inactive”.

Which Potency [1] does the source give for `CON=C1C[C@]2(C[C@@H]3C[C@@H](C/C=C(\C)C[C@@H](C)/C=C/C=C4\CO[C@@H]5[C@H](O)C(C)=C[C@@H](C(=O)O3)[C@]45O)O2)O[C@H](/C(C)=C/C(C)C)[C@H]1C` here?
Its Potency is 20.6 µM (active).

Which max response [2] does the source give for `CC(=O)C1=CCC2C3CC=C4CC(O)CC(O)C4(C)C3C(O)CC12C` (stereo not drawn) here?
Its max response is 1.07%.

And the outcome [3]?
The outcome was “inactive”.

Which results are given for `OC(CC1c2ccccc2-c2cncn21)C1CCCCC1` (stereo not drawn)?
max response [2]: -2.64%; max response [3]: -17.5%

Which results are given for `C/C=C\NC(=O)C1NC(=O)C(CC(N)=O)NC(=O)C(NC(=O)C(=O)C(C)CC)Cc2ccc(O)c(c2)-c2cccc3c2NC(=O)C3(O)C1O` (stereo not drawn)?
outcome [2]: inactive; max response [3]: -19%; outcome [4]: inactive [at 17.4 µM]

For `C#CCOc1ccc2c(c1)c(-c1ccc(C(C)C)cc1)nc(=O)n2C(C)C`, which outcome [2] is on record?
The outcome was “inactive”.

And the max response [3]?
The max response was -1.76%.

And the outcome [4]?
Its outcome is “inactive”.

How did the outcome [2] turn out when `CC(=O)OC[C@]12[C@H](OC(C)=O)C(=O)[C@@H]3[C@@H](O)[C@@]14O[C@@]3(C)COC(=O)c1cccnc1[C@@H](C)[C@H](C)C(=O)O[C@@H]([C@H](O)[C@@H]2OC(C)=O)[C@]4(C)O` was run?
Its outcome is “inactive”.

What about the max response [3] of the same molecule?
The max response was -17.4%.

What about the outcome [4] of the same molecule?
The outcome was “inactive [at 17.4 µM]”.

How did the outcome [2] turn out when `CC(=O)OC1CC(O)(C(C)C)C2C(OC(=O)c3ccc(O)cc3)C=C(C)C(=O)CC12C` (stereo not drawn) was run?
Its outcome is “inactive”.

What about the max response [3] of the same molecule?
Its max response is 0.784%.

And the outcome [4]?
The outcome was “inactive [at 17.4 µM]”.

How did the max response [1] turn out when `O=S(=O)(O)Oc1ccc(C(c2ccc(OS(=O)(=O)O)cc2)c2ccccn2)cc1` was run?
Its max response is -0.878%.

Which outcome [2] does the source give for `C[C@@H]1O[C@@H](O[C@H]2[C@@H]3C=CO[C@@H](O[C@@H]4O[C@H](CO)[C@@H](O)[C@H](O)[C@H]4O)[C@@H]3[C@@]3(CO)O[C@@H]23)[C@H](O)[C@H](OC(=O)/C=C/c2ccccc2)[C@H]1O` here?
Its outcome is “inactive”.

And the outcome [4]?
The outcome was “inactive [at 17.4 µM]”.

Which max response [1] does the source give for `NCCCC[C@H](NC(=O)[C@@H]1CCCN1C(=O)[C@@H]1CSSC[C@H](N)C(=O)N[C@@H](Cc2ccccc2)C(=O)N[C@@H](Cc2ccccc2)C(=O)N[C@@H](CCC(N)=O)C(=O)N[C@@H](CC(N)=O)C(=O)N1)C(=O)NCC(N)=O` here?
The max response was -12.7%.

Which max response [1] does the source give for `NCCC[C@H](N)C(=O)O` here?
The max response was -6.2%.

With `O=S(O)CO` as the molecule, how does the max response [1] read?
Its max response is -16%.

For `CCCC(=O)O[C@]1(C(=O)COC(=O)CC)[C@@H](C)C[C@H]2[C@@H]3CCC4=CC(=O)C=C[C@]4(C)[C@@]3(F)[C@@H](O)C[C@@]21C`, which max response [1] is on record?
Its max response is -7.8%.

Which max response [1] does the source give for `CN1CCN(CCCN2c3ccccc3Sc3ccccc32)CC1` here?
The max response was -4.85%.

`CCCCCCCC/C=C\CCCCCCCC(=O)OC[C@@H](O)[C@H]1OC[C@H](O)[C@H]1O` was tested. Which max response [1] did it give?
The max response was -11.7%.

`CCOC(=O)[C@H](CCc1ccccc1)N[C@H]1CCCN2CCC[C@@H](C(=O)O)N2C1=O` was tested. Which max response [1] did it give?
Its max response is 1.33%.

`CCCC1([C@H](O)C/C=C/[C@H]2[C@H](O)CC(=O)[C@@H]2CCCCCCC(=O)OC)CCC1` was tested. Which max response [1] did it give?
The max response was -18.2%.

For `CC(=O)[C@@]1(O)CC[C@H]2[C@@H]3C=C(Cl)C4=CC(=O)CC[C@]4(C)[C@H]3CC[C@@]21C`, which max response [1] is on record?
Its max response is -17.5%.

With `CSCC[C@H](NC(=O)[C@H](Cc1ccc(OS(=O)(=O)O)cc1)NC(=O)[C@@H](N)CC(=O)O)C(=O)NCC(=O)N[C@@H](Cc1c[nH]c2ccccc12)C(=O)N[C@@H](CCSC)C(=O)N[C@@H](CC(=O)O)C(=O)N[C@@H](Cc1ccccc1)C(N)=O` as the molecule, how does the max response [1] read?
Its max response is -5.26% and -10.7%.
